Screens from PubChem BioAssay.
An excerpt weighted towards active compounds, which were near 4.6% of everything screened.
UCHL1 inh – human UCHL1 deubiquitinase inhibition. AID 1645859. purified UCHL1, Ub-rhodamine cleavage fluorescence. P09936. inhibition, % at 20 µM. actives 0.2% (n = 47,000)
USP10 block – blocks human USP10 ubiquitin-rhodamine cleavage. Q14694. purified USP10, Ub-rhodamine fluorescence, 60 min. inhibition, % at 20 µM. actives 1.1% (n = 47,000)
USP7 inh – human USP7 deubiquitinase inhibition; actives 0.3% (n = 47,000); AID 1645854; inhibition, % at 20 µM; purified USP7, Ub-rhodamine cleavage fluorescence; Q93009
USP8 inh – human USP8 deubiquitinase inhibition. actives 4.2% (n = 47,000). AID 1645853. purified USP8, Ub-rhodamine cleavage fluorescence, 30 min. inhibition, % at 20 µM. P40818
Numbers without * were called inactive. No stated cut-off is given here; in the data, active means inhibition above about 30%; inactive means the rest.

SMILES | UCHL1 inh | USP10 block | USP7 inh | USP8 inh
Cc1cccc(CNC(=O)c2ccc(-c3nnc(-c4cccc(C)c4)o3)cc2)c1 | 1.1 | 12.3 | 4.1 | 9.5
Cc1c(C(=O)NCC2CCCCC2)nnn1-c1cccc2c1CCN(C1CCOCC1)C2 | 1.4 | -1.9 | -8.3 | 35.6*
O=C(CC1C(=O)Nc2nc(-c3ccccc3)nn21)Nc1cccc2ccccc12 (configuration not stated) | 0.0 | 29.1 | 5.8 | 41.4*
CCOc1ccc(-c2cc3nc(C4CCN(C(=O)OC(C)(C)C)CC4)c(C(=O)Nc4cc(F)ccc4F)cn3n2)cc1 | -5.8 | 1.6 | 8.6 | 55.8*
Cc1cc(C)cc(-n2ccnc(SCC(=O)Nc3cccc(Cl)c3)c2=O)c1 | 4.5 | 7.2 | 5.7 | -4.3
COc1cc2c(cc1OC)[C@H](C)N(CC1C(=O)O[C@@H]3C[C@@]4(C)CCC[C@H](C)C4=C[C@H]13)CC2 (some centres not stated) | -14.1 | -9.3 | -16.3 | 45.1*
COc1ccc(CCNC(=O)c2ccc(Cn3c(=O)c4ccccc4n(CC(=O)Nc4cc(C)[nH]n4)c3=O)cc2)cc1OC | 8.3 | 4.4 | 11.8 | 1.3
O=C(C1CCC1)N1CCN(c2nc3c(s2)CC(C(=O)N2CCCC2)CC3)CC1 (configuration not stated) | -2.2 | 0.9 | 0.0 | -2.5
CCN1CCn2c(-c3ccccc3)cnc2C12CCN(C(=O)COC)CC2 | -0.1 | 0.2 | -2.5 | -30.1
CCn1cnc2c(-c3ccccc3)cn(CC(=O)N3CCCc4ccccc43)c2c1=O | -0.7 | -3.6 | -2.7 | -4.8
Cn1nccc1C(=O)N1CCC2(CC1)Nc1cccnc1-n1cccc12 | -0.6 | 0.0 | -0.9 | -5.2
CCCC[C@@H](C)/C=C(C)/C=C(\C)C(=O)NC1=C[C@](O)(/C=C/C=C/C=C/C(=O)NC2=C(O)CCC2=O)[C@@H]2O[C@@H]2C1=O | 34.5* | 6.3 | 25.6 | -2.0
O=S(=O)(c1ccc(F)cc1)N1CCOC(c2cnccn2)C1 (configuration not stated) | 0.1 | 0.8 | 1.3 | 10.9
